# Ecoli rRNA inh: inhibits bacterial ribosomal RNA function over humanized ribosomes; E. coli WT GFP vs humanized-ribosome RFP mutants, fluorescence, 24 h; hits give low values; DMSO median 0, no signal -100; GFP signal change (wild-type ribosome), % (test concentration not listed); 350,000 tested, 1.6% active;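 active means significant combined selectivity score with lowered wild-type GFP, culture density cut under 30%, mutant RFP and density less affected; inactive means any of these conditions unmet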
# LGR2 antag: inhibitors of bursicon-induced Drosophila LGR2 receptor cAMP signaling. HEK293 LGR2, CRE-luciferase, bursicon-stimulated, 4 h. inhibition, % at 9.99 µM. 380,000 tested, 0.35% active. AID 720647;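 active means drop in luminescence signal, shown as inhibition above about 50% in the replicate tests, limit read from the data, passing the limit was not always enough; inconclusive means probably only some replicates passing the limit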;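 further: agonist challenge used bursicon conditioned medium at about half maximal strength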
# PGC1a acetyl inh: modulators of PGC1a acetylation | U2OS PGC1a acetylation, AlphaScreen anti-acetyl-lysine; with virally co-expressed GCN5 acetyltransferase | inhibition, % at 15.6 µM | 350,000 tested, 0.17% active | AID 651687;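 active means every replicate shows inhibition of at least 40%; inconclusive means mean inhibition at least 40% but some replicate below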;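 further: 0% = neutral control wells and 100% = positive control wells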
# PAX8 inh HTS: inhibitors of PAX8 transcriptional activity in RMG-I cells; RMG-I TPO-luciferase reporter, SteadyGlo, 24 h; inhibition, % at 12.6 µM; 360,000 tested, 1.2% active; AID 652154;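 active means mean replicate inhibition at least 60% with every replicate also reaching 60%; inconclusive means only one of the two criteria is met; inactive means mean below 60% and not all replicates reaching 60%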;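 further: luciferase light reporting Pax8 driven TPO promoter activity; plate controls were median of neutral control wells for no effect and mitoxantrone controls for full effect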
# EWS-Fli block: blocks EWS/Fli oncoprotein-driven transcription; 350,000 tested, 0.67% active; AID 651661; A673 NR0B1-luciferase reporter, viability-normalised; inhibition, % at 12.6 µM;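 active means mean inhibition of at least 50% after viability correction, with every replicate also passing that limit; inconclusive means mean reaches 50% but only one of two replicates passes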;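 further: firefly luciferase signal divided by Alamar Blue viability fluorescence both relative to DMSO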
# SIRT5 block: inhibitors of human sirtuin-5 desuccinylase. Purified SirT5, succinyl-peptide AMC, trypsin-coupled fluorescence. inhibition, % at 15 µM. 330,000 tested, 1.1% active; in the data active means inhibition above about 15%; inconclusive means no clear call, values can overlap the other calls
# Target sequence (Q9NXA8 whole entry, looked up): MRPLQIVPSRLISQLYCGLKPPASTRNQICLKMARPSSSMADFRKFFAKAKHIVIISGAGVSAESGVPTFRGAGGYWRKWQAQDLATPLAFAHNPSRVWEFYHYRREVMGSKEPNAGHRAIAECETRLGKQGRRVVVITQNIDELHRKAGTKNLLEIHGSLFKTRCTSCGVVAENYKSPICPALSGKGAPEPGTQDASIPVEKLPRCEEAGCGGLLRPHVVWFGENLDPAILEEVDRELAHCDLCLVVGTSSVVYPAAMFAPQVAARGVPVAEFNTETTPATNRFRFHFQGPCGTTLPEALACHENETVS
# DNA binder FP: binds DNA displacing acridine orange; shares compounds with EWS-Fli block; salmon sperm DNA acridine orange fluorescence polarization; AC35, µM (series often up to 68 µM), for inactives: top-dose activity change, negative = DNA binding; 640 tested, 2% active; AID 720586;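 active means fitted curve reaches a 35% signal fall AC35 below twice the sample's top valid tested dose, actives reach about 48 µM in these data; inactive means the rest, including activity in the rising direction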;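 further: lower polarization ratio signals compound binding to DNA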
# The depositor's hits bear a star; ? = inconclusive; / = not tested or not shown; ! = a repeat was not active. Compounds with a hit are over-represented: about 3.4% of the library has one in this group of screens.
SMILES,Ecoli rRNA inh,LGR2 antag,PGC1a acetyl inh,PAX8 inh HTS,EWS-Fli block,SIRT5 block,DNA binder FP
CS(=O)(=O)N1CC2(C1)[C@H](c1ccccc1)[C@H](CO)N2CC1CC1,4,-6,9,0,4,0,/
N#CC(=C1C=CC(=NO)C(Cl)=C1)c1ccccc1,-5,3,/,73*,51*,/,-2%
CN1C/C(=C/c2ccsc2)C(=O)/C(=C/c2ccsc2)C1,/,8,-22,8,61*,-1,-13%
Cc1c(CC(=O)NCCCC(=O)O)c(=O)oc2cc3c(cc12)CCC(C)(C)O3,1,1,11,25,66*,-41,-13%
COc1ccc(C(CCNCc2ccc(OC(C)C)cc2)C(C)C)cc1 (centres undefined),-48*,15,0,0,70*,-3,-9%
COc1ccc(C2=NNC(=Nc3cc(S(=O)(=O)N(C)C)ccc3C)SC2)c(OC)c1,16,-6,-16,103*,52*,-2,-19%
COc1cccc(CNC(=O)C[C@@H]2CC[C@@H](NC(C)=O)[C@@H](CO)O2)c1,3,3,-5,-2,-7,0,/
C[C@H](CO)N1C[C@H](C)[C@H](CN(C)S(=O)(=O)c2ccc(F)cc2)Oc2ccc(NC(=O)Nc3ccc(F)cc3)cc2CC1=O,-4,5,0,/,-15,-4,/
CC(C)C[C@H]1COCc2cn(nn2)CC[C@@H](Cc2cccc(Cl)c2)C(=O)N1,-2,/,/,/,/,/,/
CC=Cc1ccc2n(c1=O)C[C@H]1[C@H](CO)[C@@H](C(=O)NCCc3ccccc3)N(CCC)[C@@H]21 (mixture of isomers),-4,-13,-8,9,-1,-12,/
O=c1c2ccccc2nc(/C=C/c2cc(Br)ccc2O)n1CCCO,-12,26,29,42,53*,-3,2%
O=C(C1CCC1)N1[C@H](CO)[C@@H](c2ccccc2)C12CN(CCC(F)(F)F)C2,1,4,-12,-10,4,-1,/
CS(=O)(=O)Nc1ccc2c(c1)[C@H]1C[C@@H](CC(=O)NCc3ccccc3)O[C@H](CO)[C@H]1O2,1,-2,7,3,2,2,/
COc1ccc2c3c(n(C)c2c1)[C@@H](CO)N(Cc1ccccc1)CC31CCN(S(=O)(=O)c2ccc(C)cc2)CC1,-33,15,-19,13,20,-2,/
Cc1cccc(NC(=S)NCC(C)CSc2ccc(Cl)cc2)c1 (centres undefined),-37,7,1,27,16,-2,/
CC(=NNc1cc(C)c2ccccc2n1)c1ccccn1,/,-11,/,95*,64*,/,-2%
O=C(c1cccnc1)N1C[C@H]2[C@@H](c3ccccc31)[C@@H](CO)N2Cc1ccc2c(c1)OCO2,3,1,-6,13,-3,3,/
Cc1cccc(NC(=O)CN2CCN(C(=O)CNC(=O)c3ccc(-c4ccccc4)cc3)CC2)c1C,-1,29,18,22,66*,/,13%
CCCCOc1ccc(NC(=O)C(=O)NCCCn2ccnc2)cc1,9,5,/,85*,78*,0,-7%
C[C@@H]1CN([C@@H](C)CO)C(=O)Cc2cc(N(C)C)ccc2O[C@@H]1CN(C)C(=O)Nc1ccc(C(F)(F)F)cc1,1,7,-9,17,0,-4,/
CCCNC(=O)[C@@H]1[C@@H](CO)[C@@H]2Cn3c(ccc(-c4ccccc4)c3=O)[C@H]1N2C(=O)CC,1,5,6,/,55*,-28,2%
O=C(O)c1ccccc1NC(=O)C1CCCO1 (centres undefined),/,/,-8,/,/,/,/
Cc1cc(-c2nc3ccccc3s2)ccc1N,-40,54*,1,15,61*,-12,-11%
COc1cc(/C=N/NS(=O)(=O)c2ccc(C)cc2)ccc1OCc1cccc(C(=O)O)c1,-2,80*,4,91*,79*,-2,-9%
C[C@@H]1CN([C@H](C)CO)S(=O)(=O)c2ccc(C#CC(C)(C)O)cc2O[C@H]1CN(C)Cc1ccc(-c2ccccc2)cc1,4,1,12,/,58*,13,-15%
SMILES,Ecoli rRNA inh,LGR2 antag,PGC1a acetyl inh,PAX8 inh HTS,EWS-Fli block,SIRT5 block,DNA binder FP
C[C@@H]1CCCCO[C@@H](CN(C)C(=O)Nc2ccccc2)[C@@H](C)CN([C@H](C)CO)C(=O)c2cc(NC(=O)Nc3ccc4c(c3)OCO4)ccc2O1,8,-6,28,-5,4,5,/
CCC(=O)N1[C@H](CO)[C@@H](c2ccccc2)C12CN(Cc1cc(F)ccc1F)C2,-1,18,-5,/,0,1,/
CCCC#Cc1ccc([C@@H]2[C@H](CO)N3C(=O)CN(C(=O)Nc4ccccc4)C[C@@H]23)cc1,3,/,/,/,/,/,/
CC(C)CC#Cc1ccc2c(c1)O[C@H](CN(C)S(=O)(=O)c1cccc(F)c1)[C@H](C)CN([C@H](C)CO)S2(=O)=O,5,20,-12,/,9,21*,/
CCC(=O)Oc1ccc2c(C)cc(=O)oc2c1C(=O)CC,1,-10,4,18,-2,/,/
COc1ccccc1N(/N=C1\Sc2ccccc2C1=O)C(C)=O,4,/,/,-114,54*,-18,-12%
COc1ccccc1C(CCNCc1ccc(N(C)C)cc1)c1ccc(OC(C)C)cc1 (centres undefined),-58,36,-11,38,60*,3,5%
COc1ccc(Cl)cc1S(=O)(=O)Nc1ccc2c(c1)n(C)c(=O)n2C,-14,-8,/,15,54*,-2,-16%
O=C(NCCc1ccccc1)c1ccccc1NC(=O)C1CCCO1 (centres undefined),7,-45,/,-23,71*,-3,-15%
C(=Cc1nc2ccccc2o1)c1ccc2c(c1)OCO2,6,81*,-1,3,69*,-2,3%
CNC[C@H]1Oc2ccc(NC(=O)Nc3ccc4c(c3)OCO4)cc2CC(=O)N([C@@H](C)CO)C[C@@H]1C,1,-10,-1,-8,-4,/,/
CNc1cc([N+](=O)[O-])ccc1OCc1ccccc1,0,-101,-6,-13,-34,-1,/
CC(C)NC(=O)N(C)C[C@H]1Oc2ncc(C#CC3CCCC3)cc2C(=O)N([C@H](C)CO)C[C@@H]1C,6,20,5,7,3,0,/

# Bioassay records deposited in PubChem by Broad Institute.
